Screening data (PubChem)
DT40 TDP1 CPT = growth inhibition of DT40 Tdp1-/-;hTDP1 cells with camptothecin (screen for TDP1 inhibitors) | 420,000 tested, 12% active | Potency, µM (series often up to 46.2 µM), hits mostly inhibitors | AID 686979 | chicken DT40 Tdp1-/-;hTDP1 cells + 20 nM CPT, ATP luminescence, 48 h; also: nearly all actives have a fitted effect of over 55% in size
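Cell growth measured by CellTiter-Glo luminescence after a minimum 48 h, 37 C compound exposure with 20 nM CPT in Tdp1-knockout DT40 cells stably expressing hTDP1, seeded 400/well; qHTS titration format.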
IL-1B inflam inh = inflammasome signaling inhibition, IL-1 beta readout. activity change, % at 57.5 µM. 360,000 tested, 4.7% active. THP-1 LPS/ATP IL-1B secretion, AlphaLISA, 16 h; stronger effect = lower value; in the data active = activity change below about -50%; inconclusive = mostly about -30% to -49%
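Secreted IL-1B measured by AlphaLISA bead assay after 16 h compound exposure of THP-1 cells; compounds (final up to 57.5 uM) added 1 h before LPS (250 ng/mL) and ATP (1.25 mM) stimulation; lower signal means less secretion.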
HT1080 IDH1KD tx = toxicity to HT-1080 IDH1 knockdown cells (counter line) | Potency, µM (top dose mostly 46.1 µM), most hits filed as cytotoxic | HT-1080 IDH1 knockdown viability, ATP luminescence, 48 h | AID 686971 | 360,000 tested, 2% active
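CellTiter-Glo luminescence after 48 h compound exposure at 37 degrees C of IDH1-knockdown HT-1080 cells in 5% FBS RPMI. %Activity scaled between DMSO wells and cell-free media wells, with curves fitted and assigned curve classes.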
HT1080-NT tox = kills 2HG-producing HT-1080-NT fibrosarcoma cells; HT-1080-NT fibrosarcoma viability, CellTiter-Glo ATP luminescence, 48 h; Potency, µM (top dose mostly 46.1 µM), usual class: cytotoxic; 360,000 tested, 1.6% active;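 also: NT is the 2HG producing partner of a matched IDH1 knockdown line; nearly all actives have a fitted effect of over 55% in size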
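A 48-hour cytotoxicity screen used HT-1080-NT cells plated 2 hours before compound delivery. ATP-based CellTiter-Glo luminescence measured viability, normalized to DMSO and no-cell controls.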
TDP1 cell noCPT = qHTS for Inhibitors of human tyrosyl-DNA phosphodiesterase 1 (TDP1): qHTS in cells in absence of CPT | DT40 Tdp1-/- hTDP1 cells, no CPT, ATP luminescence, 48 h | 420,000 tested, 15% active | Potency, µM (doses to about 46.2 µM), usual class: inhibitors; also: nearly all actives have a fitted effect of over 55% in size
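Chicken DT40 Tdp1-/- cells stably complemented with human TDP1 were seeded at 400 cells/well with DMSO in place of 20 nM camptothecin. After compound pinning, cells grew at least 48 hr at 37 °C; viability read by CellTiter-Glo luminescence.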
Of the large screens only hits and unclear results are named; the others gave an inactive call. Sampled rows, rich in hits. Any-hit rate of the full collection: about 19%. Unless noted, calls follow the shape of the dose curve; as a rule, active = well fitted curve in the direction sought with a large enough effect; inconclusive = small, poorly fitted or top-dose-only effect, or another doubt; inactive = no such curve, though single readings can be large; an effect the other way counts as inactive or inconclusive.

CCOC(=O)C1CCN(C(=O)c2sc3ncnc(N4CCC(C)CC4)c3c2C)CC1	DT40 TDP1 CPT inconclusive, TDP1 cell noCPT inconclusive
Cc1noc2ncnc(NCCc3ccccc3)c12	DT40 TDP1 CPT 7.3µM, TDP1 cell noCPT 6.5µM (no result: IL-1B inflam inh, HT1080 IDH1KD tx, HT1080-NT tox)
O=c1c(S(=O)(=O)c2ccccc2)cn(Cc2ccccc2)c2cc(N3CCOCC3)c(F)cc12	DT40 TDP1 CPT 20.6µM, TDP1 cell noCPT inconclusive (no result: IL-1B inflam inh, HT1080 IDH1KD tx, HT1080-NT tox)
Cc1cc2c(cc1C)-c1nnnn1C(N1CCCC1)C(=O)N2 (stereo unspecified)	DT40 TDP1 CPT inconclusive, TDP1 cell noCPT inconclusive
N#Cc1ccc(-c2nc3ccccc3nc2-c2ccccc2)cc1C#N	DT40 TDP1 CPT inconclusive, TDP1 cell noCPT 18µM
COc1ccc2[nH]c(=O)c(CN(C(=O)c3cccnc3)c3ccccc3)cc2c1	none
CC(=O)N1N=C(c2cccc(Cl)c2)OC1c1cccc([N+](=O)[O-])c1 (stereo unspecified)	DT40 TDP1 CPT inconclusive, HT1080 IDH1KD tx inconclusive, TDP1 cell noCPT 21µM
CC(C)C(NC(=O)c1ccccc1)C(=O)N1CCN(C/C=C/c2ccccc2)CC1 (stereo unspecified)	DT40 TDP1 CPT inconclusive, TDP1 cell noCPT inconclusive
CCC(=O)Nc1cccc(NC(=S)NC(=O)c2ccccc2C)c1	none
Cc1ccc(C(C)C)cc1NC(=O)Nc1ccc([N+](=O)[O-])cc1	DT40 TDP1 CPT 4.61µM, IL-1B inflam inh -52.2, TDP1 cell noCPT 3.66µM
COc1ccccc1N(CC(=O)Nc1c(C)cccc1C)S(C)(=O)=O	none
Cc1ccc(C)c(-c2nnc(NC(=O)Cc3ccccc3)o2)c1	DT40 TDP1 CPT inconclusive, TDP1 cell noCPT inconclusive
COc1cc2cc(CN(CCc3cccc(C)c3)C(=S)NCCCN3CCOCC3)c(=O)[nH]c2cc1OC	DT40 TDP1 CPT inconclusive, IL-1B inflam inh -61.7, HT1080 IDH1KD tx inconclusive, TDP1 cell noCPT inconclusive
Cc1cccc(CCNC(=O)c2nn(C)c3c2CSc2ccccc2-3)c1	TDP1 cell noCPT inconclusive (no result: IL-1B inflam inh, HT1080 IDH1KD tx, HT1080-NT tox)
COc1ccc(C2C(C(=O)Nc3ccc(C)cc3C)=C(C)Nc3nc(SC)nn32)cc1OC (stereo unspecified)	none (no result: IL-1B inflam inh, HT1080 IDH1KD tx, HT1080-NT tox)
CC(C)=CCC/C(C)=C/CNC(=O)C[C@H]1C[C@H](C(=O)N2CCOCC2)[C@@]2(C)c3[nH]c4cc(CCC(=O)N(C)C)ccc4c3CCN2C1=O	DT40 TDP1 CPT 23.1µM, TDP1 cell noCPT 16.4µM
CCCn1cc(S(=O)(=O)c2ccc(Cl)cc2)c(=O)c2cc(OC)ccc21	DT40 TDP1 CPT 16.4µM, TDP1 cell noCPT 23.1µM
Cc1cc(NC(=O)CN2CCCC2c2nc3ccccc3s2)no1 (stereo unspecified)	DT40 TDP1 CPT inconclusive, HT1080-NT tox inconclusive, TDP1 cell noCPT inconclusive
Cc1cc(Oc2cccc3c2S(=O)(=O)N(C2CCCC2)CC(COCc2ccccc2)O3)cc(C)c1C (stereo unspecified)	DT40 TDP1 CPT 23µM, HT1080-NT tox inconclusive, TDP1 cell noCPT 16µM
Cc1ccc(-c2nc3ccccc3o2)cc1NC(=O)C(C)Oc1ccccc1 (stereo unspecified)	none (no result: IL-1B inflam inh, HT1080 IDH1KD tx, HT1080-NT tox)
COc1nc(C)cc(C)c1S(=O)(=O)c1ccccc1C	none
COc1ccc(C(=O)N[C@H](C(=O)OCCCOC(=O)[C@@H](NC(=O)c2ccc(OC)cc2)C(C)C)C(C)C)cc1	DT40 TDP1 CPT 23µM, TDP1 cell noCPT inconclusive
COc1ccc2oc(=O)c(C(=O)Nc3cccc(C(C)=O)c3)cc2c1	none
CCOc1ccc(CC(=O)N2CCN=C2SCc2ccc([N+](=O)[O-])cc2)cc1	DT40 TDP1 CPT inconclusive, IL-1B inflam inh -97, TDP1 cell noCPT 29µM
Cc1ccc2cc3cc(C(=O)NCCCN4CCCC4=O)oc3nc2c1	IL-1B inflam inh inconclusive
O=C(NNc1ccnc2cc(Cl)ccc12)C1CCCCC1	DT40 TDP1 CPT 0.92µM, HT1080 IDH1KD tx inconclusive, HT1080-NT tox 3.66µM, TDP1 cell noCPT 0.651µM
COCCn1c(C)cc(C2=NNC(=Nc3ccc(OC)cc3)SC2)c1C	DT40 TDP1 CPT 23µM, HT1080-NT tox inconclusive, TDP1 cell noCPT 12µM
CCOC(=O)C1Oc2ccccc2C(c2ccc(C)cc2)=C1C(=O)OC (stereo unspecified)	DT40 TDP1 CPT inconclusive, TDP1 cell noCPT inconclusive
CCc1ccc(/C(C)=N/NC(=O)CNC(=O)/C=C/c2ccco2)cc1	DT40 TDP1 CPT inconclusive, TDP1 cell noCPT inconclusive
Cc1ccc(NC(=O)c2c(O)c3ccccc3n(C)c2=O)nc1	DT40 TDP1 CPT inconclusive, TDP1 cell noCPT 21µM
CCCNC(=O)C1(CC2CC(c3ccccc3)=NO2)CCN(C(=O)c2ccccc2)CC1 (stereo unspecified)	none
O=[N+]([O-])c1ccc(O)c(-c2cc(C(F)(F)F)nc(-c3ccccc3)n2)c1	DT40 TDP1 CPT 0.581µM, IL-1B inflam inh -61.7, HT1080-NT tox 2.31µM, TDP1 cell noCPT 0.651µM
CCc1ccc(NC(=O)COC(=O)/C(=C/c2ccccc2OC)c2ccccc2)cc1	TDP1 cell noCPT inconclusive
C/C(=N\NC(=O)CNC(=O)c1cccc(F)c1)c1ccc2ccccc2c1	none
Cc1ccc2[nH]c(=O)c(CN(Cc3ccco3)Cc3nnnn3Cc3ccccc3)cc2c1	DT40 TDP1 CPT inconclusive, TDP1 cell noCPT 16µM (no result: IL-1B inflam inh, HT1080 IDH1KD tx, HT1080-NT tox)
CCCCc1nc2ccccc2c(=O)n1NC(=O)c1c(O)c2ccccc2n(C)c1=O	DT40 TDP1 CPT 4.1µM, TDP1 cell noCPT 3.7µM
COc1ccccc1N(CC(=O)Nc1ccc(Cc2ccncc2)cc1)S(=O)(=O)c1ccccc1	DT40 TDP1 CPT 23.1µM, TDP1 cell noCPT inconclusive
NNC(=O)c1ccc(S(=O)(=O)N2CCc3ccccc32)cc1	none
CC(C)(C)Cc1c(-c2ccc(Cl)cc2)nc2ccc(Br)cn12	DT40 TDP1 CPT inconclusive, HT1080-NT tox inconclusive, TDP1 cell noCPT inconclusive
Cc1ccc(C)n1-c1ccc(N(C)C)cc1	DT40 TDP1 CPT inconclusive, IL-1B inflam inh inconclusive, TDP1 cell noCPT 29.1µM
CCCNC(=O)Nc1ccc2c(c1)N(C)C(=O)c1ccccc1S2	TDP1 cell noCPT inconclusive
